Assay results from PubChem BioAssay.
Activity calls are given as the source filed them. Unless noted, how the calls were made is not given here.

Columns and labels:
[1] = resazurin metabolic signal in HepG2 cells – cell-based, resazurin fluorescence, 24 h, PK04 Diversity Set, profiling panel (AID 1172); conditions: HepG2 viability, higher = more signal; further: test concentration not given here
[2] = budding yeast growth changes without added modifier – OD600, strain BY4716, 24 h, basal condition, primary screen (AID 1173); conditions: S. cerevisiae BY4716 growth, OD600, 24 h; higher = more signal, called active from +8 up or from −8 down
[3] = viability profiling in MM1S myeloma cells – cell-based, resazurin fluorescence, basal, 24 h, PK04 Diversity Set, profiling panel (AID 1174); conditions: higher = more signal, called active from +8 up or from −8 down;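 further: MM1S multiple myeloma cell line; test concentration not given here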
[4] = target: Dihydroorotate dehydrogenase (quinone), mitochondrial (Plasmodium falciparum (isolate 3D7)) (UniProt Q08210); assay: inhibition of P. falciparum DHODH – biochemical, C-terminal His tag, absorbance 600 nm, primary screen (AID 1175); conditions: PfDHODH enzyme, DCIP absorbance 600 nm; higher = more signal, called active from +8 up or from −8 down;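 further: recombinant parasite enzyme with a five histidine tag at its C terminus; test concentration not given here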
Dihydroorotate dehydrogenase (quinone), mitochondrial (Plasmodium falciparum (isolate 3D7)), sequence (Q08210 whole entry, looked up): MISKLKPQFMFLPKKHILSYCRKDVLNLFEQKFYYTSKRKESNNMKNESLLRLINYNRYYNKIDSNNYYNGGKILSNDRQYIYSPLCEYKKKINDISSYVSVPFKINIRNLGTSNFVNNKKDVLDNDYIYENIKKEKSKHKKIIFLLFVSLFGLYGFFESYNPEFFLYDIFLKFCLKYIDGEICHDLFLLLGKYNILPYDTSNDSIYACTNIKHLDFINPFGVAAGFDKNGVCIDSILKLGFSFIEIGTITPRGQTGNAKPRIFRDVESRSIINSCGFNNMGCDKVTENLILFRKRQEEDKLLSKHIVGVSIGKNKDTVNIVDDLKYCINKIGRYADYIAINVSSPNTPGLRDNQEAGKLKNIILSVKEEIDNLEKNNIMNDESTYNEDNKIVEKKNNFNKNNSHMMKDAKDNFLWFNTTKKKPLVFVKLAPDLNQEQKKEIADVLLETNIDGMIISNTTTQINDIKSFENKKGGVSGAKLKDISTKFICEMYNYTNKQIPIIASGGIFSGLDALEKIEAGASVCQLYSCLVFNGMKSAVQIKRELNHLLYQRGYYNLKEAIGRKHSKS

[5] = inhibition of PAO1 biofilm formation – strain PAO1, LB-PBS medium, absorbance 600 nm, primary screen (AID 1176); further: test concentration not given here; conditions: P. aeruginosa PAO1 growth/biofilm, A600, 12 h; higher = more signal
[6] = growth modulation of vineyard yeast isolate – strain RM11-1a, OD600, basal, 24 h, primary screen (AID 1177);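 further: cultures grown under basal conditions with no added stressor; test concentration not given here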; conditions: S. cerevisiae RM11-1a growth, OD600, 24 h; higher = more signal, called active from +8 up or from −8 down
[7] = growth of efflux-deficient E. coli DRC39 – strain DRC39, OD650, 24 h, E. coli filamentation inducers, primary screen (AID 1178);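 further: growth measured as culture turbidity by optical density at 650 nm; test concentration not given here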; conditions: E. coli DRC39 acrAB, higher = more signal, called active from +8 up or from −8 down
[8] = growth of efflux-deficient E. coli DRC39 – strain DRC39, OD650, 48 h, E. coli filamentation inducers, primary screen (AID 1179);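 further: screen aims at cell division blockers that make cells filament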; conditions: E. coli DRC39 delta-acrAB growth, higher = more signal, called active from +8 up or from −8 down
[9] = viability profiling in RPMI8226 myeloma cells – cell-based, resazurin fluorescence, basal, 24 h, PK04 Diversity Set, profiling panel (AID 1180); conditions: higher = more signal;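 further: RPMI8826 multiple myeloma cell line at 5000 cells per well; test concentration not given here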
[10] = target: E3 ubiquitin-protein ligase XIAP (Homo sapiens) (UniProt P98170); assay: small molecules binding XIAP protein – biophysical, small-molecule microarray, fluorescence 635 nm, primary screen (AID 1181); conditions: higher = more signal;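 further: score merges 667 nm emission and signal to noise over triplicate slides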
E3 ubiquitin-protein ligase XIAP (Homo sapiens), sequence (P98170 whole entry, looked up): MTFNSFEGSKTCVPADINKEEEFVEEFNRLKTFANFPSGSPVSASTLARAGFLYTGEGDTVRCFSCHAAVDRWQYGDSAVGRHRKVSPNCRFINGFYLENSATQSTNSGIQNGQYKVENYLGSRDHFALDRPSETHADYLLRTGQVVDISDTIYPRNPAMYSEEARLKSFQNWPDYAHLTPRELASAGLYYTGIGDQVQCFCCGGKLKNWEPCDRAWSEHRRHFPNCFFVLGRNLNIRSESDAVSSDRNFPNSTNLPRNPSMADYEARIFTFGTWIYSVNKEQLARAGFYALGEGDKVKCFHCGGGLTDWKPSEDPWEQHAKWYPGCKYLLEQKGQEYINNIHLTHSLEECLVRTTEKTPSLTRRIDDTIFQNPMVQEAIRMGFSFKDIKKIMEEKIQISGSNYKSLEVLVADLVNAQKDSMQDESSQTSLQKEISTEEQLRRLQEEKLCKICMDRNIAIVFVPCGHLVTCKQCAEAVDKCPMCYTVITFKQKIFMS

| Structure (SMILES) | z-score [1] | z-score [2] | z-score [3] | composite z-score [4] | z-score [5] | z-score [6] | z-score [7] | z-score [8] | z-score [9] | composite z-score [10] |
| --- | --- | --- | --- | --- | --- | --- | --- | --- | --- | --- |
| CCCc1cc2c(n1Cc1cc(F)cc(F)c1)C(C)C1CN(C(=O)c3ccccc3)C(C)(C(=O)OC)C21 (stereo not given) | -1.27 | 0.615 (inactive) | -1.65 (inactive) | 0.249 (inactive) | 0.992 (inactive) | 0.223 (inactive) | -0.522 (inactive) | -0.152 (inactive) | -1 | 0.0702 |
| COC(=O)[C@@]1(Cc2ccc(OC)cc2)[C@H]2c3cc(C(=O)N(C)C)n(C)c3C[C@H]2CN1C(=O)c1ccccc1 | -0.105 | 1.3 (inactive) | -2.26 (inactive) | -0.342 (inactive) | 0.976 (inactive) | 0.241 (inactive) | -0.372 (inactive) | -1.28 (inactive) | -2.45 | 0.0279 |
| CC(=O)NCCCC[C@@H]1NC(=O)[C@@H]2C[C@H](C(=O)NCCCCCNC(=O)CS)[C@H](c3cccc(OCCO)c3)N2C1=O | 0.77 | -0.719 (inactive) | 1.37 (inactive) | -29.3 (active) | 0.879 (inactive) | -0.86 (inactive) | 0.295 (inactive) | -0.171 (inactive) | 0.739 | -0.13 |
| COC(=O)[C@@]1(Cc2ccc(OC)cc2)[C@H]2c3cc(C(=O)N4CCCC4)n(Cc4ccc(C)c(F)c4F)c3C[C@H]2CN1C(=O)c1ccccc1 | 0.273 | 1.9 (inactive) | -1.4 (inactive) | 0.104 (inactive) | -0.843 (inactive) | 1.41 (inactive) | 0.35 (inactive) | -0.237 (inactive) | -1.59 | 0.0683 |
| NC(=O)NCC#Cc1ccc2c(c1)[C@]1(C(=O)N2)[C@H](C(=O)Nc2nc3ccccc3s2)[C@H]2C(=O)O[C@H](c3ccccc3)[C@H](c3ccccc3)N2[C@@H]1c1ccccc1OCCO | 0.446 | 0.32 (inactive) | -0.784 (inactive) | 2.26 (inactive) | 1.6 (inactive) | 1.8 (inactive) | -0.846 (inactive) | -0.728 (inactive) | -0.651 | 0.711 |
| COCCOC(=O)N1C(=O)[C@@]2(c3cc(C#CCC(C(=O)OC)C(=O)OC)ccc31)[C@H](c1ccccc1OCCO)N1[C@H](c3ccccc3)[C@H](c3ccccc3)OC(=O)[C@H]1[C@@H]2C(=O)NC[C@H](O)c1ccccc1 | -0.326 | 1.67 (inactive) | -2.44 (inactive) | -0.398 (inactive) | 2.23 (inactive) | 2.84 (inactive) | 0.675 (inactive) | 0.382 (inactive) | -3.62 | 0.177 |
| C=C(/C(=C/C[C@H](OC(C)=O)c1ccc(CO)o1)c1cc(C(=O)OC)ccc1OC)C(C)C | -0.783 | 0.18 (inactive) | -1.14 (inactive) | -3.65 (inactive) | -0.0342 (inactive) | 0.447 (inactive) | -1.42 (inactive) | -0.94 (inactive) | -1.34 | -0.0807 |
